These results are taken from ChEMBL document CHEMBL2218924, “A broad activity screen in support of a chemogenomic map for kinase signalling research and drug discovery” (Biochem J, 2013).

Experiment [1] deals with T1, Eukaryotic elongation factor 2 kinase (Homo sapiens) (UniProt O00418).
T1 sequence (whole entry): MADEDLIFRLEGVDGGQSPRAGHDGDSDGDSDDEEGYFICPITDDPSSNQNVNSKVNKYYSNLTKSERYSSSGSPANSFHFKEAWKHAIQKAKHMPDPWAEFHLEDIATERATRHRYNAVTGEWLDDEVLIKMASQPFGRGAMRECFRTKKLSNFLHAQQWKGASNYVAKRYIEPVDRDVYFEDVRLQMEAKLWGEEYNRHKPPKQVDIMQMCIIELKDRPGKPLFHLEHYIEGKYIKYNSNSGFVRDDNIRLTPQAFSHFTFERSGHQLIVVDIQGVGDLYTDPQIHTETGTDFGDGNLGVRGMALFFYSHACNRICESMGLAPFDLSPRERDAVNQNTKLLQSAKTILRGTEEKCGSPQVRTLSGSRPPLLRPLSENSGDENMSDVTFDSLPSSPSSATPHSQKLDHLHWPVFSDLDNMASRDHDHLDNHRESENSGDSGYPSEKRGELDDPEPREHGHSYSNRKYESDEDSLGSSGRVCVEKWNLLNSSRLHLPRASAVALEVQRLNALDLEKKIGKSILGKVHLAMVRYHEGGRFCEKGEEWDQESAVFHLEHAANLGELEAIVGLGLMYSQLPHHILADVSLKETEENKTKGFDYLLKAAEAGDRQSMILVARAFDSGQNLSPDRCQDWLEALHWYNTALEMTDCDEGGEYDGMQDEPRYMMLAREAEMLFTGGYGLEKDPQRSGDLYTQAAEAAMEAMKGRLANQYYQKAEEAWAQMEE
Particulars: at 1 µM; call rule not given here.

Experiment [2] concerns the target T1, Eukaryotic elongation factor 2 kinase (Homo sapiens). Particulars: at 10 µM.

As for `C[S+]([O-])c1ccc(-c2nc(-c3ccc(F)cc3)c(-c3ccncc3)[nH]2)cc1` (centres undefined), the residual activity (in general, the signal under treatment as a percentage of the control signal) in experiment [1] is 111% (inactive); in experiment [2], 91%.

`CN[C@@H]1C[C@H]2O[C@@](C)([C@@H]1OC)n1c3ccccc3c3c4c(c5c6ccccc6n2c5c31)C(=O)NC4`: the residual activity was 74% (inactive) in experiment [1] and 120% in experiment [2].
